Compounds with a hit are over-represented: about 8.1% of the library has one in this group of screens.
NOMO-1 viab – STK33 inhibitor candidate reducing NOMO-1 cell viability; NOMO-1 AML viability, CellTiter-Glo luminescence, 72 h; inhibition, % (test concentration not listed); hit rate 7.5% among 37,000; AID 2330; in the data active = inhibition above about 80%; inconclusive = no clear call, values can overlap the other calls
PD-1 reverse act – reversal of PD-1 mediated T-cell inhibition; primary human CD4 T cells, PD-L1 beads, CellTiter-Glo 96 h; activation, % (no concentration beside the values); 29,000 tested, under 10 active; call rule not given here;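 also: 0% = median vehicle wells and 100% = positive control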
MITF inh – blocks MITF activity; inhibition, % (no concentration beside the values); TRPM1 promoter luciferase, luminescence, 24 h; hit rate 0.28% among 37,000; in the data active = inhibition above about 85%; inconclusive = no clear call, values can overlap the other calls; inactive = below about 68%;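 also: human melanocyte line stably carrying TRPM1 promoter luciferase reporter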
Shh pathway inh – Sonic Hedgehog pathway inhibition; hit rate 2.1% among 22,000; inhibition, % (no concentration beside the values); AID 2313; Shh-LIGHT2 Gli-luciferase reporter, 30 h;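 active = mean inhibition across valid replicates above about 65%, limit read from the data; inconclusive = mean under the limit, yet half or more replicates past it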;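 also: pathway switched on by Shh-conditioned medium diluted 1 in 25 in low serum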
* = called active by the depositor; ? = inconclusive; · = no result shown.

SMILES	NOMO-1 viab	PD-1 reverse act	MITF inh	Shh pathway inh
C[C@@H]1CN([C@@H](C)CO)C(=O)Cc2cc(NC(=O)Nc3ccc(F)cc3)ccc2O[C@@H]1CN(C)Cc1ccc(Cl)c(Cl)c1	102.7*	-2.6	29.4	-13.1
Nc1ncnc2c1c(I)cn2C1OC(CO)C(O)C1O (stereo not given)	114.5*	·	87.6*	44.0
C[C@H]1CN([C@@H](C)CO)C(=O)Cc2cc(NS(=O)(=O)c3ccc(F)cc3)ccc2O[C@H]1CN(C)Cc1ccc(Oc2ccccc2)cc1	122.2*	-0.1	19.7	15.8
C[C@@H]1CN([C@@H](C)CO)C(=O)c2cccc(NC(=O)Nc3ccc(C(F)(F)F)cc3)c2O[C@H]1CN(C)Cc1ccc(Cl)c(Cl)c1	107.1*	-3.4	31.8	-42.8
C/C=C(/C)C(=O)OC(C)(C)C1Cc2cc3ccc(=O)oc3cc2O1 (stereo not given)	-1.0	0.1	1.9	2.9
Cc1c(C)c(C)c(CN2C(=O)c3ccccc3C2=O)c(C)c1C	18.4	-3.7	-6.3	19.9
C[C@@H]1CN([C@@H](C)CO)C(=O)c2cccc(NC(=O)Nc3ccccc3)c2O[C@H]1CN(C)Cc1ccc(C(F)(F)F)cc1	87.8*	-5.8	39.6	73.7*
Cc1cc(=O)n2[nH]c(NCc3cccc([N+](=O)[O-])c3)nc2n1	-5.5	·	-17.6	·
CCOC(=O)CN1C(=O)C2(C(C#N)=C(N)Oc3n[nH]c(C)c32)c2ccccc21 (stereo not given)	1.1	3.6	-15.5	-40.3
Cc1noc(C)c1NC(=O)N(C)C[C@@H]1Oc2ccc(NC(=O)CCN3CCOCC3)cc2CC(=O)N([C@H](C)CO)C[C@H]1C	2.4	1.5	1.4	-8.4
Cc1cc(C)c(NC(=O)CN(C)S(=O)(=O)c2ccc3ccccc3c2)c(C)c1	30.3	0.9	-3.5	·
COc1ccc(NC(=O)Nc2cccc3c2O[C@@H](CN(C)Cc2ccc(Cl)c(Cl)c2)[C@H](C)CN([C@@H](C)CO)C3=O)cc1	111.1*	-5.9	64.5	-38.7
C[C@@H]1CN([C@H](C)CO)C(=O)c2cccc(NC(=O)Nc3ccccc3)c2O[C@@H]1CN(C)Cc1ccc(C(F)(F)F)cc1	38.2	1.1	-5.6	-43.5
CC1OC(OCC2OC(O[C@H]3CC[C@@]4(C)C(CC[C@@]5(C)C6=C(CCC45)C4CC(C)(C)CC[C@]4(C(=O)OC4OC(CO)C(O)C(O)C4O)CC6)C3(C)C)C(O)C(O)C2O)C(O)C(O)C1O (stereo not given in full)	·	·	·	-5.3
C[C@H](CO)N1C[C@H](C)[C@H](CN(C)Cc2ccc(C(F)(F)F)cc2)Oc2ccc(NC(=O)Nc3ccc(C(F)(F)F)cc3)cc2C1=O	39.0	2.1	23.7	·
C[C@H](CO)N1C[C@H](C)[C@H](CN(C)C(=O)NC2CCCCC2)Oc2c(NC(=O)Nc3ccc(C(F)(F)F)cc3)cccc2C1=O	71.1	-5.3	-1.0	-3.2
O=C(CSc1nc2c(c(-c3ccccc3)n1)CCCCC2)N1N=CCC1c1ccccc1 (stereo not given)	-18.7	3.4	-26.3	·
CCCCN1C(=O)C(O)(CC(=O)c2ccco2)c2cc(Br)ccc21 (stereo not given)	113.0*	·	10.1	·
C[C@@H]1CN([C@@H](C)CO)C(=O)Cc2cc(NC(=O)Nc3ccc(C(F)(F)F)cc3)ccc2O[C@@H]1CN(C)Cc1ccncc1	115.8*	-4.3	12.3	22.8
CCCCC(=O)N1c2ccccc2C(Nc2ccccc2)CC1C (stereo not given)	56.7	0.0	9.6	47.4
O=C(COc1ccc(C(=O)Nc2cc(Cl)ccc2Cl)cc1)Nc1cccc2ccccc12	37.5	-1.0	15.3	·
C[C@H]1CN([C@@H](C)CO)C(=O)Cc2cc(NC(=O)Nc3cccc4ccccc34)ccc2O[C@H]1CN(C)C	-5.9	-1.2	1.4	-3.4
C[C@H](CO)N1C[C@H](C)[C@@H](CN(C)S(=O)(=O)c2cccs2)Oc2c(NC(=O)Nc3ccc(C(F)(F)F)cc3)cccc2C1=O	45.2	1.7	18.7	4.0
C[C@H](CO)N1C[C@H](C)[C@@H](CN(C)Cc2ccc(C(=O)Nc3ccccc3N)cc2)Oc2c(NS(=O)(=O)c3ccc(F)cc3)cccc2C1=O	42.8	-0.8	15.1	·
Cc1cccc(N=Cc2c(O)n(-c3ccccc3)c(=O)c3ccccc23)c1	90.9*	0.8	-17.8	-11.2
SMILES	NOMO-1 viab	PD-1 reverse act	MITF inh	Shh pathway inh
C[C@H]1CN([C@@H](C)CO)C(=O)c2cccc(NS(=O)(=O)c3ccc(F)cc3)c2O[C@@H]1CN(C)Cc1ccc(C(=O)Nc2ccccc2N)cc1	94.0*	0.6	27.1	·
O=c1c(Cl)c(NCCc2ccccc2)cnn1-c1ccccc1	-6.3	-1.7	-37.2	57.8
C[C@H](CO)N1C[C@H](C)[C@@H](CN(C)Cc2ccc(Oc3ccccc3)cc2)Oc2c(NC(=O)c3nc4ccccc4s3)cccc2C1=O	86.7*	-2.4	16.0	-15.1
COc1ccc(NC(=O)CN(c2ccccc2Br)S(C)(=O)=O)cc1OC	-19.7	2.2	-7.3	·
C[C@H]1CN([C@@H](C)CO)C(=O)c2cc(NC(=O)Cc3ccccc3)ccc2O[C@H]1CN(C)Cc1ccc(C(=O)Nc2ccccc2N)cc1	108.2*	-2.5	5.1	·
COCc1ccccc1Cn1cnc2ccccc21	46.1	·	53.3	·
O=C(CC(Sc1ccc(Br)cc1)C(=O)O)c1ccc(Cl)cc1 (stereo not given)	115.4*	-6.8	6.1	53.0
COc1ccc(S(=O)(=O)Nc2ccc3c(c2)CC(=O)N([C@@H](C)CO)C[C@H](C)[C@H](CN(C)Cc2ccc(-c4ccccc4)cc2)O3)cc1	89.8*	0.2	14.0	-20.9
COc1cc(OC)c(NC(=O)CS(=O)(=O)c2ccccc2)cc1Cl	9.7	·	-35.5	·
Cc1cc(C)c(S(=O)(=O)N2CCN(CC(O)COc3ccc4ccccc4c3)CC2)c(C)c1 (stereo not given)	22.8	-1.5	43.4	·
N#Cc1c(-c2ccccc2Cl)cc(C2CC2)nc1N	3.0	-3.9	5.1	1.5
COC(=O)CCSc1ncnc2c1sc1nc(N3CCOCC3)c3c(c12)CCCC3	4.3	-3.4	-40.8	·
Cc1cc(Br)ccc1NCc1ccc2c(c1)OCO2	42.5	0.3	-68.0	-35.2
C[C@@H]1CN([C@H](C)CO)C(=O)c2cccc(NC(=O)Nc3ccc(C(F)(F)F)cc3)c2O[C@H]1CN(C)Cc1ccc(Cl)c(Cl)c1	103.9*	-6.0	41.5	-7.2
Cc1cc(=S)nc(-c2ccccn2)[nH]1	112.4*	-5.3	12.2	17.2
COC(=O)c1cc(NC(=O)CSC2=NCCS2)cc(C(=O)OC)c1	92.6*	·	-18.3	·
Cc1sc(NC(=O)COc2ccccc2C(C)C)c(C(N)=O)c1C	37.1	-3.0	15.4	·
CN1CCCCC1CCN1c2ccccc2Sc2ccc(S(C)=O)cc21 (stereo not given)	20.3	6.5	-8.5	40.5
CC(C)(C)c1cc(/C=C(\C#N)C(N)=S)cc(C(C)(C)C)c1O	117.7*	·	90.8*	105.9*
Cc1cccc(C=Nc2c(C)n(C)n(-c3ccccc3)c2=O)c1	-1.0	3.1	0.3	?
C[C@@H]1CCCCO[C@H](CN(C)Cc2ccc(Cl)c(Cl)c2)[C@@H](C)CN([C@H](C)CO)C(=O)c2cc(NC(=O)Nc3ccc(F)cc3)ccc2O1	125.7*	·	26.8	·
O=C(COc1cccc2ccccc12)Nc1ccccc1C(=O)O	-7.7	1.9	-15.8	·
